Source: PubChem BioAssay (National Center for Advancing Translational Sciences (NCATS))
Only some compounds are listed: those with a hit (about 17% of all), similar ones and a draw of the others.
TDP1 cell noCPT – qHTS for Inhibitors of human tyrosyl-DNA phosphodiesterase 1 (TDP1): qHTS in cells in absence of CPT. Potency, µM (doses to about 46.2 µM), without a hit: top-dose activity change, negative = growth inhibition, actives largely listed as inhibitors. 420,000 tested, 15% active. DT40 Tdp1-/- hTDP1 cells, no CPT, ATP luminescence, 48 h; further: on the % scale 0 is the no-effect control and ±100 the full control effect; nearly all actives have a fitted effect of over 55% in size
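Stably hTDP1-transfected Tdp1-null chicken DT40 cells were treated with library compounds minus camptothecin and grown for at least 48 hr at 37 °C, after which cellular ATP was quantified by luminescence.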
ATXN2 expr inh – ATXN2 expression inhibition; HEK-293 ATXN2-luciferase reporter, luminescence, 24 h; Potency, µM (top dose mostly 57 µM), without a hit: top-dose activity change, negative = inhibition, hits mostly inhibitors; 360,000 tested, 0.72% active; AID 1745845; further: on the % scale 0 is the no-effect control and ±100 the full control effect; nearly all actives have a fitted effect of over 55% in size
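qHTS (up to 57 uM final) was run with 24 h compound exposure of reporter cells at 37 °C. Each well was multiplexed: SteadyGlo luminescence measured ATXN2-luciferase expression after a fluorogenic Gly-Phe-AFC viability readout (25 uM final).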
ATXN viability – reduces viability in counter-screen for ATXN expression inhibitors. 400,000 tested, 0.49% active. S2 cells (HEK-293 line with an ATXN2-luciferase reporter) viability, CellTiter-Fluor protease fluorescence, 24 h. AID 651635. Potency, µM (highest dose often 56.7 µM), actives largely listed as cytotoxic; further: nearly all actives have a fitted effect of over 40% in size
HepG2 viability – kills HepG2 cells in TGF-b inhibitor counter-screen; HepG2 CAGA-GFP viability, ATP luminescence, 18 h; Potency, µM (titrated, usually from 46.1 µM), for inactives: at the highest dose activity change, negative = cytotoxicity, usual class: cytotoxic; 410,000 tested, 0.76% active
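HepG2 CAGA-GFP cells (1000/well, DMEM with 1% FBS) received compound, then TGF-beta at 500 pg/mL final, and were incubated 18 hours at 37 degrees C. Viability was read by CellTiter-Glo luminescence. Media-only wells were set as complete cell-killing and DMSO as no toxicity.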
TGFb inhibitor – TGF-b pathway inhibition | 410,000 tested, 1.2% active | AID 588855 | Potency, µM (titrated, usually from 46.1 µM), without a hit: top-dose activity, negative = inhibition, most hits filed as inhibitors | HepG2 CAGA-GFP TGF-b/SMAD3 reporter, GFP fluorescence, 18 h; TGF-beta stimulated, 500 pg/mL final; further: on the % scale 0 is the no-effect control and ±100 the full control effect; nearly all actives have a fitted effect of over 65% in size
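Per well, imaged GFP fluorescence of HEPG2 CAGA-GFP cells gives the signal; cells get compound, then TGF-beta (500 pg/mL final), 18 h at 37 degrees C; %Activity versus -TGF-beta and +DMSO controls.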
DT40 TDP1 CPT – DT40-hTDP1 cell growth loss with CPT; AID 686979; chicken DT40 Tdp1-/-;hTDP1 cells + 20 nM CPT, ATP luminescence, 48 h; 420,000 tested, 12% active; Potency, µM (highest dose often 46.2 µM), without a hit: at the top dose activity change, negative = growth inhibition, actives largely listed as inhibitors; further: on the % scale 0 is the no-effect control and ±100 the full control effect; nearly all actives have a fitted effect of over 55% in size
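Cell growth measured by CellTiter-Glo luminescence after a minimum 48 h, 37 C compound exposure with 20 nM CPT in Tdp1-knockout DT40 cells stably expressing hTDP1, seeded 400/well; qHTS titration format.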
Numbers without * were called inactive; i = inactive; u = inconclusive; x = no result given; [ ] = another dose, or the depositor's remark. The call rests on the fitted dose curve; in most records, active means well fitted curve in the direction sought with a large enough effect; inconclusive means small, poorly fitted or top-dose-only effect, or another doubt; inactive means no such curve, though single readings can be large; an effect the other way counts as inactive or inconclusive. Potency means the concentration at half of the fitted maximal effect.

SMILES	TDP1 cell noCPT	ATXN2 expr inh	ATXN viability	HepG2 viability	TGFb inhibitor	DT40 TDP1 CPT
CCS(=O)(=O)c1ccc(N=Nc2ccc(O)c3ncccc23)c(OC)c1	1.3µM*	u	x	-1%	u	1.8µM*
Cc1ccc(/C=C/C(=O)N2CCN(Cc3ccccc3)CC2)o1	u	8%	i	-9%	-1%	u
O=C(NCCCN1CCOCC1)c1cc(-c2ccc(Cl)c(Cl)c2)on1	16µM*	u	i	-10%	20%	u
COc1ccc(S(=O)(=O)Nc2cc(S(=O)(=O)c3ccccc3)c(O)c(C)c2C)cc1	-25%	0%	i	1%	19%	-22%
Cc1cccc(S(=O)(=O)N(C)C[C@@H]2OCc3cn(nn3)CCCC(=O)N([C@H](C)CO)C[C@H]2C)c1	u	-3%	i	-69%	u	-27%
O=C1NC[C@H](CCCCN2C[C@H](Cc3ccccc3)N(CCc3ccccc3)C(=O)C2=O)N(CCc2ccc(O)cc2)C1=O	-11%	9%	i	x	x	1%
CCOc1ccc(Br)cc1/C=N/NC(=O)c1ccncc1	u	-21%	i	-15%	-1%	u
COc1ccc(Cn2c(C(=O)O)c(CNCc3ccc(C)o3)c3ccc(OC)cc32)cc1	-97%	-4%	u	-31%	u	23µM*
CC(C)(C)OC(=O)N1CCC(c2cc(=O)n3[nH]cc(C(=O)Nc4ccc(F)c(Cl)c4)c3n2)CC1	5%	x	i	2%	-2%	2%
CC(C)Oc1cc(F)ccc1-c1cc(C(=O)NCc2ccccn2)[nH]n1	u	-4%	i	-5%	-2%	u
O=[N+]([O-])c1ccc(NNC(=S)Nc2ccc(F)cc2)cc1	3.3µM*	u	u	-35%	u	4.6µM*
Cc1c(Cc2ccccc2)c(=O)oc2cc(OCC(=O)NCC3CCC(C(=O)O)CC3)ccc12 (stereo not given)	-10%	-3%	i	-14%	7%	3%
Cc1ccc(N2CCN(C(=O)C3CCN(S(=O)(=O)c4cccc5nsnc45)CC3)CC2C)cc1 (stereo not given)	16µM*	-14%	i	-21%	-18%	u
N#C/C(=C\c1cccnc1)C(=O)Nc1ccccc1	u	5%	i	2%	27%	-5%
N#CCc1ccc(NS(=O)(=O)c2ccc(N3CCCC3=O)cc2)cc1	u	7%	i	-5%	0%	13µM*
O=c1oc2ccc3ccccc3c2cc1-c1nnc(Nc2ccc(Cl)cc2Cl)s1	-11%	12%	i	1%	1%	2%
CC(C)NC(=O)C1(C)Cc2c(-c3ccc(N(C)C)cc3)ccnc2O1 (stereo not given)	4.1µM*	-17%	i	-10%	-21%	4.1µM*
CC(C)CN1C(Nc2ccccc2)=NC[C@@H]1C	14%	4%	i	29%	32%	0%
CCc1ccc(CNC(=O)c2ccc(CSc3nc4ccncc4n3Cc3ccc(OC)cc3)cc2)cc1	u	-16%	u	-33%	u	23µM*
COC(=O)[C@]12CCCCC=C1N(CCC1=CCCCC1)C(=O)[C@H](CC(=O)NCC13CC4CC(CC(C4)C1)C3)C2	u	0%	u	x	x	u
O=C(NCc1ccccc1)c1cc(C2CCCCN2C(=O)c2ccc(Cl)cc2)on1 (stereo not given)	u	-14%	i	-18%	-3%	u
COc1ccc(SC2=C[C@@]3(O)CC[C@@H](O)[C@@](Sc4ccc(OC)cc4)(C2=O)[C@H]3O)cc1	16µM*	-30%	u	x	x	23µM*
CC1C(=O)N(Cc2cn(CCC3OCCCO3)nn2)CCS(=O)(=O)N1Cc1ccc(-c2cccc(CO)c2)cc1 (stereo not given)	u	-16%	i	0%	20%	-22%
COc1ccc(OC)c(NC(=O)C(C)n2c(=O)c(-c3ccccc3NC(C)=O)nc3ccccc32)c1 (stereo not given)	u	x	x	-17%	15%	23µM*
CSCCC(NS(=O)(=O)c1ccc2c(c1)OCCO2)C(=O)N(C)Cc1ccc(C)cc1 (stereo not given)	15µM*	0%	u	4%	-15%	u
SMILES	TDP1 cell noCPT	ATXN2 expr inh	ATXN viability	HepG2 viability	TGFb inhibitor	DT40 TDP1 CPT
CC(=O)c1cccc(NC(=O)CC(C)n2ccnc2)c1 (stereo not given)	-28%	-23%	i	-11%	0%	-6%
O=C(N[C@H]1C/C=C\C[C@H](CC(=O)N(CCO)Cc2ccccc2)C(=O)N[C@@H](c2ccccc2)COC1=O)OCC1c2ccccc2-c2ccccc21	13µM*	-15%	i	1%	-15%	7.3µM*
COc1cccc(/C=C2/SC(=S)N(CCCC(=O)Nc3ccc(O)cc3)C2=O)c1	u	16µM*	u	-72%	u	u
COCCNCC(=O)N1CCCCCC1	-1%	-25%	i	-3%	-10%	10%
OC(CN1C2=NCCN2c2ccccc21)c1ccc2c(c1)OCO2 (stereo not given)	23µM*	-30%	i	-25%	u	u
CC(C)(C)c1nc2ccccc2c2nnc(SCC(=O)Nc3nc4ccccc4s3)n12	u	u	x	-37%	u	u
COc1cccc2[nH]c3ccccc3c(=O)c12	u	x	u	-35%	-1%	-94%
OC(c1cccnc1)c1nc(/C=C/c2ccc(C(F)(F)F)cc2)cs1 (stereo not given)	2.6µM*	-8%	i	-20%	-2%	21µM*
COc1cccc(-c2cc(C(=O)Nc3cc(Cl)ccc3O)on2)c1	-26%	8%	i	-4%	-10%	-22%
CCc1nc2c(OCCC3CCCCC3)cccn2c1N(C)C(=O)c1ccncc1	15µM*	-18%	i	-4%	-1%	16µM*
C=CCNc1nc(C(=O)OCC(=O)N(Cc2ccccc2)C(C)C)cs1	3%	12%	i	3%	3%	-12%
Cc1ccc(NC(=S)NCC23C=CC(O2)C2C(=O)N(c4ccc(C)cc4)C(=O)C23)cc1 (stereo not given)	u	7%	i	-23%	u	18µM*
Cn1nc2c3cc(F)ccc3n(Cc3ccc(F)cc3)cc-2c1=O	u	12%	i	-6%	0%	6%
Cc1ccc2c(COC(=O)c3ccccc3OC(F)F)cc(=O)oc2c1	-23%	13%	i	11%	2%	-11%
O=C(Nc1ccccc1)C1=C[C@H](c2coc3ccccc3c2=O)C[C@H](OCCCCO)O1	u	0%	i	4%	-52%	u
COc1ccc(-c2noc(CN3CCN(C(=O)c4cccs4)CC3)n2)c(OC)c1OC	-9%	4%	i	-9%	3%	u
